Source: PubChem BioAssay (NCI)
This is part of a sample that, as a whole, favours compounds with a hit. Of some 79,000 tested, about 15% had one in any assay. A number with no mark means an inactive call. Activity calls are given as the source filed them. Rule as the data show it: active = growth inhibition above about 70%; inactive = the rest.

Experiment: NCI Yeast Anticancer Drug Screen. Data for the rad50EPP+ strain (AID 151);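 also: 0% = growth of vehicle-treated control cultures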
Conditions: S. cerevisiae rad50 mutant strain, active compounds read high
Experimental: Growth inhibition of yeast strains with defined genetic alterations is measured as a screen for potential anti-cancer activity. Selected strains with alterations in DNA damage repair or cell cycle control were exposed to compounds and growth inhibition was measured relative to vehicle treated controls. The strain used in this assay is rad50EPP+

SMILES: COC(=O)Oc1cc(Cl)c(Cl)cc1Cl
- growth inhibition (at 1.2 µM): -1%
- growth inhibition (at 3.7 µM): 0%
- growth inhibition (at 11.0 µM): 7%
- growth inhibition (at 33.0 µM): 2%
- growth inhibition (at 100.0 µM): 1%

SMILES: Cn1c(-c2ccc(/C=N\N3CCN(/N=C/c4ccc(-c5c[n+]6ccccc6n5C)cc4)CC3)cc2)c[n+]2ccccc12
- growth inhibition (at 1.2 µM): -36%
- growth inhibition (at 3.7 µM): -26%
- growth inhibition (at 11.0 µM): -27%
- growth inhibition (at 33.0 µM): -9%
- growth inhibition (at 100.0 µM): 6%

SMILES: OC1(c2ccccc2)CCCc2ccc(Cl)cc21 (stereo not given)
- growth inhibition (at 1.2 µM): 3%
- growth inhibition (at 3.7 µM): 7%
- growth inhibition (at 11.0 µM): 13%
- growth inhibition (at 33.0 µM): 20%
- growth inhibition (at 100.0 µM): 74% (active)

SMILES: CN(C)CCNc1ccc2ncnc3c2c1C(=O)c1ccccc1-3
- growth inhibition (at 1.2 µM): 90% (active)
- growth inhibition (at 3.7 µM): 90% (active)
- growth inhibition (at 11.0 µM): 93% (active)
- growth inhibition (at 33.0 µM): 95% (active)
- growth inhibition (at 100.0 µM): 95% (active)

SMILES: CCCCC/C(=C(\C#N)C(=O)OCC)c1ccccc1
- growth inhibition (at 1.2 µM): 3%
- growth inhibition (at 3.7 µM): 3%
- growth inhibition (at 11.0 µM): 13%
- growth inhibition (at 33.0 µM): 26%
- growth inhibition (at 100.0 µM): 78% (active)

SMILES: Cc1cc(S(=O)(=O)Nc2nnc3cnc4ccccc4n23)c(S)cc1Cl
- growth inhibition (at 1.2 µM): -3%
- growth inhibition (at 3.7 µM): -16%
- growth inhibition (at 11.0 µM): -25%
- growth inhibition (at 33.0 µM): -57%
- growth inhibition (at 100.0 µM): -59%

SMILES: Cc1nc(-c2cc3cc([N+](=O)[O-])ccc3oc2=O)cs1
- growth inhibition (at 1.2 µM): -7%
- growth inhibition (at 3.7 µM): 26%
- growth inhibition (at 11.0 µM): 57%
- growth inhibition (at 33.0 µM): 81% (active)
- growth inhibition (at 100.0 µM): 99% (active)

SMILES: Cc1cc2c(cc1C)[n+]([O-])c(-c1nc3ccccc3s1)c(N)[n+]2[O-]
- growth inhibition (at 1.2 µM): 1%
- growth inhibition (at 3.7 µM): 15%
- growth inhibition (at 11.0 µM): 44%
- growth inhibition (at 33.0 µM): 82% (active)
- growth inhibition (at 100.0 µM): 97% (active)
